From PubChem BioAssay
CSC inhib: cancer stem cell inhibition | inhibition, % at 7.5 µM | cancer stem cell-like cells viability, luminescence | 1.1% of 300,000 active; in the data active = inhibition above about 75%; inconclusive = no clear call, values can overlap the other calls; tested in HMLE shEcad cells
Beta apoptosis: blocks beta cell apoptosis. INS-1E cytokine-induced death, ATP luminescence, 48 h; percent of positive-control rescue, neutral wells zero. protection from apoptosis, % (test concentration not listed). 0.8% of 300,000 active. AID 435005;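 active = Every replicate reaches about 75%, or at least half do and their mean reaches it too, limit read from the data; inconclusive = At least half of replicates reach the limit but their mean does not; inactive = Under half of replicates reach the limit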;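 note: 0% = cytokine-treated negative control wells and 100% = positive control rescue; higher means more ATP so stronger rescue from cytokine killing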
aSyn 5UTR inh: 5' untranslated region of α-synuclein, MLPCN primary screen. alpha-synuclein 5'UTR reporter, inhibitor activity. inhibition, % (tested at 7.5 µM). 0.82% of 300,000 active; in the data active = inhibition above about 60%; inconclusive = no clear call, values can overlap the other calls;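 note: H4 neuroglioblastoma cells stably carrying SNCA 5'UTR luciferase fusion; 0% = DMSO wells and 100% = positive control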
A1 inh: inhibitors of the anti-apoptotic protein A1, read as caspase activation | caspase activation, % (test concentration not listed) | 0.066% of 330,000 active | AID 2462 | MEF A1-2A-BIM cells, Caspase-Glo 3/7 luminescence, 3 h; percent of clofoctol response, vehicle zero;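 active = over half of replicate activation scores above 10%, or exactly half above 10 with the replicate mean above 10; inconclusive = replicate mean below 10 yet half the replicates above 10; inactive = over half of replicates below 10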
Mdm2 MdmX PPI: inhibitors of human Mdm2/MdmX interaction; inhibition, % at 8 µM; 3% of 330,000 active; O15151+Q00987; SaOS-2 split-luciferase Mdm2/MdmX complementation, luminescence;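 active = inhibition of at least 50% at 8 µM in the primary screen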
Mdm2 MdmX conf: confirmation of human Mdm2/MdmX interaction inhibitors. shares compounds with Mdm2 MdmX PPI. Mdm2-MdmX binding, luminescent assay. inhibition, % at 8 µM. 55% of 10,000 active. AID 489028; in the data active = inhibition above about 40%
FLuc counter: counter-screen for Mdm2/MdmX inhibitors: full-length luciferase; shares compounds with Mdm2 MdmX PPI; inhibition, % at 8 µM; 77% of 6,200 active; SaOS-2 full-length luciferase counterscreen, luminescence;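 active = mean inhibition at 8 µM reaching about 37%, which flags the compound as non-specific, limit read from the data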;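 note: p53-null SaOS-2 cells with luciferase driven by a doxycycline-inducible promoter; compound on cells about two nights before reading with doxycycline added after day one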
* marks the source's active call; other numbers are inactive results; ? = inconclusive; . = no result shown. In the library only some 4.1% were active in any assay of this set; here they are far more common.

SMILES	CSC inhib	Beta apoptosis	aSyn 5UTR inh	A1 inh	Mdm2 MdmX PPI	Mdm2 MdmX conf	FLuc counter
O=C1C(=O)c2ccccc2-c2ccccc21	107*	121*	119*	0	99*	100*	0
Clc1ccc(C(c2ccc(Cl)cc2)n2cc[n+](CC(OCc3ccc(Cl)cc3Cl)c3ccc(Cl)cc3Cl)c2)cc1 (stereo not given)	107*	121*	.	0	100*	70*	29
CC1CCC(C(C)C)C(OC(=O)Cn2c(COc3ccccc3)[n+](C)c3ccccc32)C1 (stereo not given)	98*	106*	66*	1	98*	96*	54*
Clc1ccc(COC(Cn2ccnc2)c2ccc(Cl)cc2Cl)cc1 (stereo not given)	64	16	7	0	34	.	.
O=C(Cn1ncc2c3ccccc3n(Cc3ccc(F)cc3)c2c1=O)N1CCC2(CC1)OCCO2	-1	1	28	0	16	.	.
CN1C(=O)/C(=C/C=C/c2ccco2)C(=O)NC1=S	-28	-8	-15	0	-14	.	.
CCCCCCCCc1ccc(O)cc1	74	1	.	0	-3	.	.
C=C1C(=O)O[C@H]2C[C@@H](C)[C@@H]3C=CC(=O)[C@@]3(C)C[C@H]12	89*	104*	-151	4	100*	96*	53*
COC(=O)C1CN(C#N)N(c2ccc(Cl)cc2)C12c1ccccc1-c1ccccc12 (stereo not given)	-11	112*	112*	0	95*	24	.
CC(C)[C@]12O[C@H]1[C@@H]1O[C@]13[C@]1(O[C@H]1C[C@H]1C4=C(CC[C@@]13C)C(=O)OC4)[C@@H]2O	9	-5	124*	?	.	.	.
O=C1CCCN1CC#CCN1CCCC1	-6	-4	-2	1	12	.	.
Nc1ccccc1N=Cc1c(O)n(CCC2=CCCCC2)c(=O)[nH]c1=O	96*	97*	32	0	24	.	.
C=C(C=O)CC1CC(O)[C@]2(C)OC3C[C@@H]4OC5C[C@]6(C)O[C@]7(C)CCC8OC9C[C@]%10(C)OC(/C(C)=C\CO)C(O)CC%10OC9CC(C)C8OC7CC6O[C@]5(C)C/C=C\C4OC3CC2O1 (stereo not given in full)	-8	4	.	0	10	.	.
CCCCn1c(=O)c(C(=O)NCc2ccccc2)c(O)c2ccccc21	?	23	18	1	18	.	.
CCCCCCCCn1sccc1=O	60	2	.	2	80*	-2	.
O=C1NC(=O)N(Cc2ccco2)C(=O)/C1=C/C=C/c1ccco1	56	8	-288	0	22	.	.
CCCCCn1c(=O)c(C(=O)Nc2cc(C)ccn2)c(O)c2ccccc21	30	-3	25	0	10	.	.
C=C1C(=O)O[C@@H]2C[C@@H](C)[C@@H]3C4OC4C(=O)[C@@]3(C)[C@@H](O)[C@H]12 (stereo not given in full)	75*	104*	-221	0	101*	100*	5
C=C1C(=O)O[C@H]2[C@H]1[C@H](OC(=O)CC(=O)O[C@@H]1C[C@@H](C)[C@@H]3C=CC(=O)[C@@]3(C)[C@H]3OC(=O)C(=C)[C@H]13)C[C@@H](C)[C@H]1C=CC(=O)[C@]12C	-11	43	11	0	49	.	.
CNCC(O)c1cc(OCc2ccccc2)c(OCc2ccccc2)cc1F (stereo not given)	-21	6	-44	0	82*	8	.
CC12CC[C@H]3[C@@H](CCC4(O)C[C@H](O)CCC34/C=N/NC(=O)c3ccccc3[N+](=O)[O-])C1(O)CCC2C1=CC(=O)OC1 (stereo not given in full)	23	-5	117*	0	-35	.	.
COc1ccc(/C=C/C(=O)c2c(O)n(CCC3=CCCCC3)c(=O)[nH]c2=O)cc1	120*	-5	-54	0	53*	26	.
C[C@]12N[C@H](Cc3ccccc31)c1ccccc12	-4	.	-13	0	12	.	.
CC(C)c1oc(=O)cc2c1[C@@H](O)[C@H]1OC(=O)[C@@]3(C)C[C@@H](O)[C@@H](O)[C@@]2(C)C13 (stereo not given in full)	43	12	7	0	81*	58*	30
CCN1CCN(S(=O)(=O)c2ccc(Cl)c(C(=O)Nc3ccc(C(=O)N(CC)CC)cc3)c2)CC1	-7	8	-12	0	14	.	.
O=S(=O)(c1ccccc1)N1CCN2CCCC2C1 (stereo not given)	20	-3	11	?	26	.	.
